The results in this text go back to PubChem BioAssay (EPA / NIEHS).

Calls of active or inactive are those of the source. Rule for the calls: active = hit-call score of the fitted dose curve at least 0.9, where 1 is the maximum; inactive = score below 0.9.

Read-out in test [1]: Macrophage colony-stimulating factor (MCSF), CSF1 (gene 1435)
The test can be described thus: BSK_CASM3C_MCSF: BioMAP Diversity Plus: CASM3C Assay for Macrophage colony-stimulating factor (MCSF) Biomarker Activity (AID 2283044).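 Note: M-CSF protein amount quantified by ELISA after 24 h exposure.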 To be noted: primary human coronary artery smooth muscle cells; actives raise or lower the signal.

Read-out in test [2]: Low-density lipoprotein receptor (LDLR), LDLR (gene 3949)
The test can be described thus: BSK_CASM3C_LDLR: BioMAP Diversity Plus: CASM3C Assay for Low-density lipoprotein receptor (LDLR) Biomarker Activity (AID 2283045).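 Note: LDLR protein level on the cell surface quantified by ELISA.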 To be noted: primary human coronary artery smooth muscle cells; actives raise or lower the signal.

Read-out in test [3]: Monocyte Chemoattractant Protein-1 (MCP1), CCL2 (gene 6347)
Put plainly: BSK_CASM3C_MCP1: BioMAP Diversity Plus: CASM3C Assay for Monocyte Chemoattractant Protein-1 (MCP1) Biomarker Activity (AID 2283046).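 Note: MCP-1 level quantified by ELISA 24 h after dosing.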 To be noted: primary human coronary artery smooth muscle cells; actives raise or lower the signal.

Test [4] can be described thus: BSK_CASM3C_Proliferation: Cell Proliferation Assessment in the BioMAP Diversity Plus: CASM3C Assay (AID 2283047).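 Note: sulforhodamine B total protein stain as relative cell number at 560 nm; sub-confluent cells exposed 48 h before staining; fitted both ways against DMSO so gain or loss of cell number.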 To be noted: primary human coronary artery smooth muscle cells.
Read-out in test [5]: Monokine induced gamma interferon (MIG), CXCL9 (gene 4283)
Put plainly: BSK_CASM3C_MIG: BioMAP Diversity Plus: CASM3C Assay for Monokine induced gamma interferon (MIG) Biomarker Activity (AID 2283048).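 Note: MIG protein level measured by ELISA.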 As to conditions: primary human coronary artery smooth muscle cells; actives raise or lower the signal.

Read-out in test [6]: serum amyloid A (SAA), SAA1 (gene 6288)
The test can be described thus: BSK_CASM3C_SAA: BioMAP Diversity Plus: CASM3C Assay for serum amyloid A (SAA) Biomarker Activity (AID 2283049).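 Note: SAA protein level quantified by ELISA.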 As to conditions: primary human coronary artery smooth muscle cells; actives raise or lower the signal.

Test [7] in a line: BSK_CASM3C_SRB: Viability Assessment in the BioMAP Diversity Plus: CASM3C Assay (AID 2283050).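 Note: total protein by SRB staining as cytotoxicity measure in parallel cultures; cells exposed to compound for 24 h.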 As to conditions: primary human coronary artery smooth muscle cells.
Read-out in test [8]: Thrombomodulin, THBD (gene 7056)
The test can be described thus: BSK_CASM3C_Thrombomodulin: BioMAP Diversity Plus: CASM3C Assay for Thrombomodulin Biomarker Activity (AID 2283051).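 Note: thrombomodulin protein level measured by ELISA 24 h after dosing.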 As to conditions: primary human coronary artery smooth muscle cells; actives raise or lower the signal.

Read-out in test [9]: Tissue Factor, F3 (gene 2152)
The test can be described thus: BSK_CASM3C_TissueFactor: BioMAP Diversity Plus: CASM3C Assay for Tissue Factor Biomarker Activity (AID 2283052).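 Note: cell surface tissue factor protein level read by ELISA.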 As to conditions: primary human coronary artery smooth muscle cells; actives raise or lower the signal.

Read-out in test [10]: Interferon-gamma inducible Protein 10 (IP10), CXCL10 (gene 3627)
The test can be described thus: BSK_hDFCGF_IP10: BioMAP Diversity Plus: hDFCGF Assay for Interferon-gamma inducible Protein 10 (IP10) Biomarker Activity (AID 2283053). To be noted: primary human foreskin fibroblasts; actives raise or lower the signal. An outline of the steps:
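IP-10 levels, quantified by ELISA, are taken from human foreskin fibroblast cultures 24 h after chemical treatment, with DMSO serving as negative control and baseline for bidirectional analysis.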

The term AC50 denotes the concentration at which the activity in the assay is half-maximal.

`Oc1ccc(-c2ccccc2)cc1`: the half-maximal activity concentration (AC50) in test [1] was 32.5 µM (active); in [2], 3.97 µM (active); in test [4], 6 µM (active); in [7], 3.97 µM (active); in test [9], 20 µM (active). Moreover, the result in [3], in test [5], in [6], in test [8] and in test [10] was inactive.

Turning to `CCSC(C)CC1CC(=O)C(C(CC)=NOC/C=C/Cl)=C(O)C1` (centres undefined), the outcome in test [1], in test [2], in [3], in [4], in test [5] and in test [6] was inactive. The result in test [7], in test [8], in test [9] and in test [10] was inactive.

For the compound `CCCCCCCCc1ccc(O)cc1`, the half-maximal activity concentration (AC50) is 31.9 µM (active) in [1]; 20.1 µM (active) in test [2]; 27.8 µM (active) in [3]; 31.5 µM (active) in [4]; 31.2 µM (active) in [5]; 36.1 µM (active) in [6]. Also, the AC50 in test [7] is 30.9 µM (active); in test [8], 34.6 µM (active); in [9] it was 28.7 µM (active); in test [10] it was 25.8 µM (active).

As for `ClC(Cl)=C(Cl)C(Cl)=C(Cl)Cl`, the result in test [1], in [2], in [3], in test [5], in [6] and in test [7] was inactive. Also, the outcome in test [9] and in test [10] was inactive. The results for the AC50 in [4] and in [8] were 1.52 µM (active) and 0.0235 µM (active), respectively.

`CC(=O)[O][Hg][c]1ccccc1`: the concentration at half-maximal activity (AC50) in [1] is 0.816 µM (active); in test [2] it was 0.148 µM (active); in test [3], 0.394 µM (active); in [4], 0.148 µM (active); in test [5], 2.05 µM (active); in test [6], 0.47 µM (active). For the same compound, the half-maximal activity concentration (AC50) in test [7] was 0.148 µM (active); in test [9] it was 3.97 µM (active); in [10] it was 0.289 µM (active). Also, the result in test [8] was inactive.

With `O=C(O)C(Cl)(Cl)Cl`, the result in test [1], in test [2], in test [3], in test [4], in test [5] and in [6] was inactive. For the same compound, the result in test [7], in [8], in [9] and in test [10] was inactive.

Take `COC[C@H](C)N(C(=O)CCl)c1c(C)csc1C`: the result in test [1], in [2], in [3], in test [4], in test [5] and in test [6] was inactive. For the same compound, the outcome in [7], in test [8], in [9] and in test [10] was inactive.

Turning to `CCNc1nc(NC(C)(C)C)nc(SC)n1`, the outcome in test [1], in test [2], in [3], in test [4], in test [5] and in test [6] was inactive. Besides, the outcome in test [7], in test [8], in [9] and in test [10] was inactive.

With `CCOP(=S)(OCC)Oc1ccc(S(C)=O)cc1` (centres undefined), the result in [1], in test [2], in [3], in test [4], in test [5] and in test [6] was inactive. Further, the result in [7], in test [8], in [9] and in test [10] was inactive.

`COC(=O)c1sccc1S(=O)(=O)NC(=O)Nc1nc(C)nc(OC)n1`: the result in test [1], in [2], in test [3], in test [4], in test [5] and in test [6] was inactive. Further, the outcome in test [7], in test [8], in test [9] and in [10] was inactive.

Take `Oc1c(I)cc(I)cc1I`: the outcome in [1], in [2], in test [3], in test [4], in test [5] and in test [6] was inactive. Besides, the result in test [7], in test [8], in test [9] and in test [10] was inactive.

On to `COP(=S)(OC)Oc1ccc(Sc2ccc(OP(=S)(OC)OC)cc2)cc1`, for which the result in test [1], in test [2], in [3], in test [4], in [5] and in [6] was inactive. The result in test [7], in test [9] and in [10] was inactive. Besides, the half-maximal activity concentration (AC50) in [8] is 12.6 µM (active).

For `Nc1cccc2ccccc12`, the outcome in [1], in [3], in test [4], in test [5], in test [6] and in test [7] was inactive. Further, the outcome in test [9] was inactive. Also, the AC50 in [2] is 12.6 µM (active); in test [8], 15.2 µM (active); in test [10], 31.6 µM (active).

On to `CCOP(=S)(OCC)Oc1nc(Cl)c(Cl)cc1Cl`, for which the result in [1], in [2], in test [3], in [4], in test [5] and in test [6] was inactive. Besides, the result in [7] and in test [9] was inactive. Also, the AC50 was 26.9 µM (active) in test [8] and 20 µM (active) in test [10].

Regarding `COP(=S)(OC)Oc1ccc(S(=O)(=O)N(C)C)cc1`, the result in test [1], in [2], in [3], in [4], in test [5] and in test [6] was inactive. The outcome in [7], in test [8], in test [9] and in test [10] was inactive.

In the case of `CC(C)(c1ccccc1)c1ccc(O)c(C(C)(C)c2ccccc2)c1`, the half-maximal activity concentration (AC50) in test [1] was 25.3 µM (active); in test [2] it was 28.2 µM (active); in test [4] it was 7.92 µM (active); in test [5], 29.4 µM (active); in [6] it was 23.6 µM (active); in test [7], 26.8 µM (active). Also, the figures for the concentration at half-maximal activity (AC50) in test [8], in [9] and in test [10] were 34.3 µM (active), 16.4 µM (active) and 3.52 µM (active), respectively.

In the case of `NC(=O)O`, the result in test [1], in test [2], in [3], in [4], in [5] and in test [6] was inactive. The result in test [7], in test [8], in [9] and in test [10] was inactive.
